Shown are actives, neighbours in structure and some others; about 6.5% of the full set was active somewhere.
HT1080 IDH1KD tx – kills HT-1080 cells with IDH1 knockdown; HT-1080 IDH1 knockdown viability, ATP luminescence, 48 h; Potency, µM (series often up to 46.1 µM), actives largely listed as cytotoxic; 360,000 compounds, 2% hits
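CellTiter-Glo luminescence after 48 h compound exposure at 37 degrees C of IDH1-knockdown HT-1080 cells in 5% FBS RPMI. %Activity scaled between DMSO wells and cell-free media wells, with curves fitted and assigned curve classes.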
HepG2 viability – kills HepG2 cells in TGF-b inhibitor counter-screen; HepG2 CAGA-GFP viability, ATP luminescence, 18 h; Potency, µM (series often up to 46.1 µM), usual class: cytotoxic; 410,000 compounds, 0.76% hits; AID 588856
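CellTiter-Glo luminescence gave cytotoxicity after 18 hours at 37 degrees C. The cells were HepG2 CAGA-GFP in 1% FBS DMEM, stimulated with 500 pg/mL TGF-beta after compound addition. %Activity was normalised to no-cell wells (complete cell-killing) and DMSO (no toxicity), and curves were fitted and classified.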
TGFb inhibitor – inhibitors of TGF-b signaling; HepG2 CAGA-GFP TGF-b/SMAD3 reporter, GFP fluorescence, 18 h; TGF-beta stimulated, 500 pg/mL final; Potency, µM (top dose mostly 46.1 µM), usual class: inhibitors; 410,000 compounds, 1.2% hits; AID 588855; note: nearly all actives have a fitted effect of over 65% in size
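HEPG2 CAGA-GFP cells (1000/well, DMEM with 1% FBS) were pre-incubated 2 h at 37 degrees C, given compound by pin tool, then stimulated with TGF-beta at 500 pg/mL final for 18 h before per-cell GFP fluorescence imaging.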
Giardia killer – Giardia lamblia killing | Giardia lamblia trophozoite viability | activity change, % at 7.66 µM, hits read low | 340,000 compounds, 0.15% hits; in the data active = activity change below about -80%; inconclusive = between about -30% and that limit;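 note: parasites exposed to compound for two days anaerobically before the ATP read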
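ATP-content bioluminescence gauges trophozoite survival. Cells (100/well) receive compound and incubate anaerobically for 48 hrs at 37 deg C; detection reagent follows for 15-30 min at room temperature.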
HT1080-NT tox – kills 2HG-producing HT-1080-NT fibrosarcoma cells; HT-1080-NT fibrosarcoma viability, CellTiter-Glo ATP luminescence, 48 h; Potency, µM (series often up to 46.1 µM), actives largely listed as cytotoxic; 360,000 compounds, 1.6% hits; AID 686970;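 note: NT is the 2HG producing partner of a matched IDH1 knockdown line; nearly all actives have a fitted effect of over 55% in size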
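Read-out is CellTiter-Glo luminescence after 10 minutes at room temperature, following 48 hours' compound treatment of HT-1080-NT cells (750 cells/well, RPMI, 5% FBS, 37 degrees C).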
IL1B secr inh – inflammasome signaling inhibition, IL-1 beta readout; THP-1 LPS/ATP IL-1B secretion, AlphaLISA, 16 h; hits give low values; activity change, % at 57.5 µM; 360,000 compounds, 4.7% hits; AID 743279; in the data active = activity change below about -50%; inconclusive = mostly about -30% to -49%
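THP-1 cells pretreated 1 hr with compounds (up to 57.5 uM final), then stimulated with LPS (250 ng/mL final) plus ATP (1.25 mM final); secreted IL-1B measured by AlphaLISA after 16 hr, decreased signal indicating inhibition.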
Hits are given with their value; [ ] = remark or other dose. Unless noted, calls come from the whole dose curve; as a rule, active = well fitted curve in the direction sought with a large enough effect; inconclusive = small, poorly fitted or top-dose-only effect, or another doubt; inactive = no such curve, though single readings can be large; an effect the other way counts as inactive or inconclusive.

For COCCNC(=S)N(C)[C@H]1C[C@H]2c3cc(Oc4ccccc4C)ccc3CCN2C(=O)[C@H]1[C@H](C)O the results were HT1080 IDH1KD tx inactive, HepG2 viability inactive, TGFb inhibitor inconclusive, HT1080-NT tox inactive and IL1B secr inh inactive.
For Cc1ccc([N+](=O)[O-])c2cccnc12 the results were HT1080 IDH1KD tx inactive, HepG2 viability inactive, TGFb inhibitor inactive, Giardia killer inactive, HT1080-NT tox inactive and IL1B secr inh inactive.
COc1cccc(C(=O)NC(C)c2ccc(-c3ccccc3)cc2)c1OC (stereo not drawn) was read as HT1080 IDH1KD tx inactive, HepG2 viability inactive, TGFb inhibitor inactive, Giardia killer inactive, HT1080-NT tox inactive and IL1B secr inh -64.
Screening CCC(CC)C(=O)c1c[nH]c(C(=O)NCc2ccccn2)c1 returned HT1080 IDH1KD tx inactive, HepG2 viability inactive, TGFb inhibitor inactive, Giardia killer inactive, HT1080-NT tox inactive and IL1B secr inh -59.4.
Screening CC(C)Oc1ccc(CCN=C(N)N=C(N)N)cc1Cl returned HT1080 IDH1KD tx 23µM, HepG2 viability inactive, TGFb inhibitor inactive, Giardia killer inactive, HT1080-NT tox inactive and IL1B secr inh inactive.
For Fc1ccc(-n2ncc3c(NCCCc4ccccc4)ncnc32)cc1 the results were HepG2 viability inactive and TGFb inhibitor inactive.
`C=CC(=O)Nc1cccc(Nc2nc(N[C@H]3CC[C@H](N(C)C)CC3)nc3c2ncn3C(C)C)c1` gave HT1080 IDH1KD tx 0.65µM, HepG2 viability inactive, TGFb inhibitor 0.71µM, Giardia killer inactive, HT1080-NT tox inconclusive and IL1B secr inh inactive.
Screening CNC(=O)C1CCC(Cn2c(=O)c3sccc3n(Cc3cc(C)ccc3C)c2=O)CC1 (stereo not drawn) returned HepG2 viability inactive and TGFb inhibitor inactive.
For Cc1cc(C(C)(C)C)cc(C)c1Cn1c2[n+](c3ccc(C(F)(F)F)cc31)CCCCC2 the results were HT1080 IDH1KD tx inconclusive, HepG2 viability inactive, TGFb inhibitor inconclusive, Giardia killer inactive, HT1080-NT tox 14.6µM and IL1B secr inh -107.9.
`O=C(c1ccc(S(=O)(=O)NCC2CCCO2)cc1)N1CCN(c2ccccc2F)CC1` (stereo not drawn) gave HT1080 IDH1KD tx inactive, HepG2 viability inactive, TGFb inhibitor inactive, Giardia killer inactive, HT1080-NT tox inactive and IL1B secr inh inactive.
For CCOC(=O)Cn1cc(C(=O)C(C)(C)C)c2ccccc21 the results were HT1080 IDH1KD tx inactive, HepG2 viability inactive, TGFb inhibitor inactive, Giardia killer inactive, HT1080-NT tox inactive and IL1B secr inh inactive.
For CN1C(=O)N(CC(=O)NCc2ccc(Cl)cc2Cl)C(=O)C12CCCCC2 the results were HT1080 IDH1KD tx inactive, HepG2 viability inactive, TGFb inhibitor inactive, Giardia killer inactive, HT1080-NT tox inactive and IL1B secr inh -54.
Screening COc1ccc(C2=NN(CN3C(=O)C(=O)c4ccccc43)C(c3ccc(Br)cc3)C2)cc1 (stereo not drawn) returned HT1080 IDH1KD tx inactive, HepG2 viability inactive, TGFb inhibitor inactive, Giardia killer inactive, HT1080-NT tox inactive and IL1B secr inh -79.
For COc1ccc2[nH]c3c(=O)n(Cc4ccc(C(=O)N5CCC(C(N)=O)CC5)cc4)c(=S)[nH]c3c2c1 the results were HT1080 IDH1KD tx inactive, HepG2 viability inactive, TGFb inhibitor inactive, Giardia killer inactive, HT1080-NT tox inactive and IL1B secr inh inactive.
COc1cccc(NC(=O)N2CCCC2C(=O)Nc2ccc3c(c2)OCCO3)c1 (stereo not drawn) was read as HT1080 IDH1KD tx inactive, HepG2 viability inactive, TGFb inhibitor inactive, Giardia killer inactive, HT1080-NT tox inactive and IL1B secr inh inactive.
O=C(c1cc2c(ccc3ccccc32)oc1=O)N1CCCC1 was read as HT1080 IDH1KD tx inactive, HepG2 viability inactive, TGFb inhibitor inactive, Giardia killer inactive, HT1080-NT tox inactive and IL1B secr inh -52.
Screening CCOC(=O)NC(CC(=O)O)c1ccc(OC)cc1 (stereo not drawn) returned HT1080 IDH1KD tx inactive, HepG2 viability inactive, TGFb inhibitor inactive, Giardia killer inactive, HT1080-NT tox inactive and IL1B secr inh inactive.
O=C(NC1CCCCC1)C(CCc1ccccc1)N1CCc2ccccc2C1 (stereo not drawn) was read as HT1080 IDH1KD tx inconclusive, HepG2 viability inactive, TGFb inhibitor 10µM, HT1080-NT tox inconclusive and IL1B secr inh inactive.
N#Cc1ccc(-c2ccc(OCC(=O)Nc3cccnc3)cc2)cc1 was read as HT1080 IDH1KD tx inconclusive, HepG2 viability inactive, TGFb inhibitor inactive, Giardia killer inactive, HT1080-NT tox inconclusive and IL1B secr inh -52.
Cc1ccc(Nc2nc(N)c([N+](=O)[O-])c(NCc3ccco3)n2)cc1C was read as HT1080 IDH1KD tx inconclusive, HepG2 viability inactive, TGFb inhibitor 16µM, Giardia killer inactive, HT1080-NT tox inactive and IL1B secr inh -71.
`Cn1nc(C(=O)Nc2ccccc2Cl)cc1C(=O)Nc1ccccc1Cl` gave HT1080 IDH1KD tx inactive, HepG2 viability inactive, TGFb inhibitor inactive, Giardia killer inactive, HT1080-NT tox inactive and IL1B secr inh -55.
`CCOc1ccc(C(=O)N(CN2CCCC2=O)c2ccccc2)cc1` gave HT1080 IDH1KD tx inactive, HepG2 viability inactive, TGFb inhibitor inactive, Giardia killer inactive, HT1080-NT tox inactive and IL1B secr inh inactive.
Screening CCc1ccc2[nH]c(=O)c(CN(Cc3ccccc3OC)C(=O)Nc3ccccc3OC)cc2c1 returned HT1080 IDH1KD tx inactive, HepG2 viability inactive, TGFb inhibitor inactive, Giardia killer inactive, HT1080-NT tox inactive[9.24 µM] and IL1B secr inh -60.3.
`CC1(C)CC(=O)c2cc(-c3nc(-c4ccc(Cl)cc4)cs3)c(=O)n(-c3cccc(F)c3)c2C1` gave HepG2 viability inactive and TGFb inhibitor inactive.
Screening CCOC(=O)Cn1cc(C(=O)C2CC2)c2ccccc21 returned HT1080 IDH1KD tx inactive, HepG2 viability inactive, TGFb inhibitor inactive, Giardia killer inactive, HT1080-NT tox inactive and IL1B secr inh inactive.
COc1ccc(CCNc2nc(-c3ccc(O)cc3)cs2)cc1OC was read as HT1080 IDH1KD tx inactive, HepG2 viability inactive, TGFb inhibitor inconclusive, Giardia killer inconclusive, HT1080-NT tox inactive and IL1B secr inh -62.
